Measurements published in PubChem BioAssay (Tox21).
A number with no mark means an inactive call. A call without a number means that no potency is given here. Calls of active or inactive are those of the source. Calls follow the shape of the dose curve; as a rule, active = well fitted curve in the direction sought with a large enough effect in the repeat runs; inconclusive = weak or mixed curves; inactive = flat fitted curve, though single readings scatter.

Assay: qHTS assay to test for compound auto fluorescence at 460 nm (blue) in HEK293 cells (AID 720678)
Details: blue autofluorescence 405/460 nm; series mostly up to 91.3 µM; fluorescence, % of triamterene: at the top concentration
Outline: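 Cells were seeded and left to adhere for 4-5 hr at 37C. Compounds were then pin-transferred. After an overnight incubation at 37C under 5% CO2, intrinsic fluorescence at 405/460 nm was measured and referenced to triamterene.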
For `CCc1ccccc1O`, the Potency was “inactive”.
For `CN(C)c1cccc(O)c1`, the “fluorescence, % of triamterene” value was 1.88% [at 95.7 µM].
In the case of `O=C1N=C(O)CN1/N=C/c1ccc(-c2ccc([N+](=O)[O-])cc2)o1`, the Potency is reported as “inactive”.
With `CS(=O)(=O)Nc1ccc([N+](=O)[O-])cc1Oc1ccccc1` the Potency was “inactive”.
For `C=C1CC[C@H](O)CC1=C/C=C1\CCC[C@]2(C)[C@@H]([C@H](C)/C=C/[C@H](C)C(C)C)CC[C@@H]12`, the Potency was “inactive”.
For `CCCCC(CC)COC(C)=O` (centres undefined), the Potency was “inactive”.
In the case of `CCCCCCCCCC(=O)O`, the Potency is reported as “inactive”.
For `OCC#CCO`, the Potency was “inactive”.
For `CC1CC(OC(=O)c2ccccc2O)CC(C)(C)C1` (centres undefined), the Potency was “inactive”.
For `Oc1ccc2ccccc2c1N=Nc1ccccc1`, the Potency was “inactive”.
For `O=C1CCCCC1`, the Potency was “inactive”.
With `CC(C)n1c(/C=C/[C@@H](O)C[C@@H](O)CC(=O)O)c(-c2ccc(F)cc2)c2ccccc21` the Potency was “inactive”.
For `CC1COc2ccccc2N1C(=O)C(Cl)Cl` (centres undefined), the Potency was “inactive”.
With `CCCCCCC(C)(C)S` the Potency was “inactive”.
For `CC(=O)[C@@]1(O)CC[C@H]2[C@@H]3CCC4=CC(=O)CC[C@]4(C)[C@H]3CC[C@@]21C`, the Potency was “inactive”.
In the case of `CC(C)NCC(O)COc1cccc2ccccc12` (centres undefined), the Potency is reported as “inactive”.
With `CCCCCCCCCCC=CC1CC(=O)OC1=O` (centres undefined) the Potency was “inactive”.
In the case of `O=S(=O)(Oc1ccc(Cl)cc1Cl)c1ccccc1`, the Potency is reported as “inactive”.
With `NCCNCCNCCNCCN` the Potency was “inactive”.
With `Cc1ccc(C(=O)O)o1` the Potency was “inactive”.
In the case of `CCCCOCCOCCOC(=O)CCCCC(=O)OCCOCCOCCCC`, the Potency is reported as “inactive”.
For `CCOC(=O)C1OC1c1ccccc1` (centres undefined), the Potency was “inactive”.
With `O=Nc1ccc(O)cc1` the Potency was “inactive”.
For `CC(C)(N=C=O)c1cccc(C(C)(C)N=C=O)c1`, the Potency was “inactive”.
For `CN(CCOc1ccc(CC2SC(=O)NC2=O)cc1)c1ccccn1` (centres undefined), the Potency was “inactive”.
With `NC(=O)NNc1ccccc1` the Potency was “inactive”.

Assay: qHTS assay to test for compound auto fluorescence at 590 nm (red) in HEK293 cells (AID 720679)
Details: red autofluorescence 540/590 nm; series mostly up to 91.3 µM; fluorescence, % of fluorescent control: at the top concentration
Outline: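 Each well held 2,000 HEK293 cells in medium containing 10% dialyzed FBS. Following 4-5 hr attachment at 37C, 23 nL test compound or DMSO was added; plates sat overnight, and red fluorescence (540/590nm) was recorded.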
With `CCc1ccccc1O` the outcome was “inactive”.
For `CN(C)c1cccc(O)c1`, the outcome was “inactive”.
With `O=C1N=C(O)CN1/N=C/c1ccc(-c2ccc([N+](=O)[O-])cc2)o1` the outcome was “inactive”.
In the case of `CS(=O)(=O)Nc1ccc([N+](=O)[O-])cc1Oc1ccccc1`, the outcome is reported as “inactive”.
For `C=C1CC[C@H](O)CC1=C/C=C1\CCC[C@]2(C)[C@@H]([C@H](C)/C=C/[C@H](C)C(C)C)CC[C@@H]12`, the outcome was “inactive”.
In the case of `O=[N+]([O-])c1cc(N(CCO)CCO)ccc1NCCO`, the outcome is reported as “inactive”.
With `CCCCC(CC)COC(C)=O` (centres undefined) the outcome was “inactive”.
In the case of `CCCCCCCCCC(=O)O`, the outcome is reported as “inactive”.
In the case of `OCC#CCO`, the outcome is reported as “inactive”.
In the case of `Cc1cc(NS(=O)(=O)c2ccc(N)cc2)no1`, the outcome is reported as “inactive”.
In the case of `CC1CC(OC(=O)c2ccccc2O)CC(C)(C)C1` (centres undefined), the outcome is reported as “inactive”.
For `Oc1ccc2ccccc2c1N=Nc1ccccc1`, the outcome was “inactive”.
In the case of `O=C1CCCCC1`, the outcome is reported as “inactive”.
For `O=C(O)c1ccc([N+](=O)[O-])cc1`, the outcome was “inactive”.
With `CC(C)n1c(/C=C/[C@@H](O)C[C@@H](O)CC(=O)O)c(-c2ccc(F)cc2)c2ccccc21` the outcome was “inactive”.
In the case of `CC1COc2ccccc2N1C(=O)C(Cl)Cl` (centres undefined), the outcome is reported as “inactive”.
In the case of `CCCCCCC(C)(C)S`, the outcome is reported as “inactive”.
For `CC(=O)[C@@]1(O)CC[C@H]2[C@@H]3CCC4=CC(=O)CC[C@]4(C)[C@H]3CC[C@@]21C`, the outcome was “inactive”.
For `CC(C)NCC(O)COc1cccc2ccccc12` (centres undefined), the outcome was “inactive”.
In the case of `CCCCCCCCCCC=CC1CC(=O)OC1=O` (centres undefined), the outcome is reported as “inactive”.
In the case of `O=S(=O)(Oc1ccc(Cl)cc1Cl)c1ccccc1`, the outcome is reported as “inactive”.
In the case of `Cc1cc(O)cc(C)c1Cl`, the outcome is reported as “inactive”.
For `NCCNCCNCCNCCN`, the outcome was “inactive”.
In the case of `Cc1ccc(C(=O)O)o1`, the outcome is reported as “inactive”.
For `CC(C)(C)C(=O)C1C(=O)c2ccccc2C1=O`, the outcome was “inactive”.
For `CCCCOCCOCCOC(=O)CCCCC(=O)OCCOCCOCCCC`, the outcome was “inactive”.
In the case of `OC1CCCC1`, the outcome is reported as “inactive”.
With `Oc1ccc2ccccc2c1` the outcome was “inactive”.
With `CC1=CC[C@H]2C[C@@H]1C2(C)C` the outcome was “inactive”.
In the case of `CC1=C(/C=C/C(C)=C/C=C/C(C)=C/CO)C(C)(C)CCC1`, the outcome is reported as “inactive”.
With `CCOC(=O)C1OC1c1ccccc1` (centres undefined) the outcome was “inactive”.
For `ClC1=C(Cl)C(Cl)(Cl)C(Cl)=C1Cl`, the outcome was “inactive”.
For `CCCCCC/C=C/CCCCCCCC(=O)O`, the outcome was “inactive”.
For `O=Nc1ccc(O)cc1`, the outcome was “inactive”.
With `CC(C)(N=C=O)c1cccc(C(C)(C)N=C=O)c1` the outcome was “inactive”.
With `CN(CCOc1ccc(CC2SC(=O)NC2=O)cc1)c1ccccn1` (centres undefined) the outcome was “inactive”.
With `NC(=O)NNc1ccccc1` the outcome was “inactive”.
For `Nc1c(S(=O)(=O)O)cc(Br)c2c1C(=O)c1ccccc1C2=O`, the outcome was “inactive”.
For `CCCCCCCCCCCCOCC1CO1` (centres undefined), the outcome was “inactive”.

Assay: qHTS assay to test for compound auto fluorescence at 535 nm (green) in HEK293 cells (AID 720680)
Details: green autofluorescence 485/535 nm; series mostly up to 91.3 µM; fluorescence, % of fluorescein: at the top concentration
With `CCc1ccccc1O` the outcome was “inactive”.
In the case of `CN(C)c1cccc(O)c1`, the outcome is reported as “inactive”.
With `O=C1N=C(O)CN1/N=C/c1ccc(-c2ccc([N+](=O)[O-])cc2)o1` the outcome was “inactive”.
In the case of `CS(=O)(=O)Nc1ccc([N+](=O)[O-])cc1Oc1ccccc1`, the outcome is reported as “inactive”.
For `C=C1CC[C@H](O)CC1=C/C=C1\CCC[C@]2(C)[C@@H]([C@H](C)/C=C/[C@H](C)C(C)C)CC[C@@H]12`, the outcome was “inactive”.
In the case of `O=[N+]([O-])c1cc(N(CCO)CCO)ccc1NCCO`, the outcome is reported as “inactive”.
In the case of `CCCCC(CC)COC(C)=O` (centres undefined), the outcome is reported as “inactive”.
For `CCCCCCCCCC(=O)O`, the outcome was “inactive”.
In the case of `OCC#CCO`, the outcome is reported as “inactive”.
In the case of `Cc1cc(NS(=O)(=O)c2ccc(N)cc2)no1`, the outcome is reported as “inactive”.
With `CC1CC(OC(=O)c2ccccc2O)CC(C)(C)C1` (centres undefined) the outcome was “inactive”.
With `Oc1ccc2ccccc2c1N=Nc1ccccc1` the outcome was “inactive”.
For `O=C1CCCCC1`, the outcome was “inactive”.
For `O=C(O)c1ccc([N+](=O)[O-])cc1`, the outcome was “inactive”.
For `CC(C)n1c(/C=C/[C@@H](O)C[C@@H](O)CC(=O)O)c(-c2ccc(F)cc2)c2ccccc21`, the outcome was “inactive”.
For `CC1COc2ccccc2N1C(=O)C(Cl)Cl` (centres undefined), the outcome was “inactive”.
With `CCCCCCC(C)(C)S` the outcome was “inactive”.
With `CC(=O)[C@@]1(O)CC[C@H]2[C@@H]3CCC4=CC(=O)CC[C@]4(C)[C@H]3CC[C@@]21C` the outcome was “inactive”.
With `CC(C)NCC(O)COc1cccc2ccccc12` (centres undefined) the outcome was “inactive”.
For `CCCCCCCCCCC=CC1CC(=O)OC1=O` (centres undefined), the outcome was “inactive”.
In the case of `O=S(=O)(Oc1ccc(Cl)cc1Cl)c1ccccc1`, the outcome is reported as “inactive”.
In the case of `Cc1cc(O)cc(C)c1Cl`, the outcome is reported as “inactive”.
In the case of `NCCNCCNCCNCCN`, the outcome is reported as “inactive”.
For `Cc1ccc(C(=O)O)o1`, the outcome was “inactive”.
For `CC(C)(C)C(=O)C1C(=O)c2ccccc2C1=O`, the outcome was “inactive”.
In the case of `CCCCOCCOCCOC(=O)CCCCC(=O)OCCOCCOCCCC`, the outcome is reported as “inactive”.
With `OC1CCCC1` the outcome was “inactive”.
With `Oc1ccc2ccccc2c1` the outcome was “inactive”.
With `CC1=CC[C@H]2C[C@@H]1C2(C)C` the outcome was “inactive”.
With `CC1=C(/C=C/C(C)=C/C=C/C(C)=C/CO)C(C)(C)CCC1` the outcome was “inactive”.
In the case of `CCOC(=O)C1OC1c1ccccc1` (centres undefined), the outcome is reported as “inactive”.
For `ClC1=C(Cl)C(Cl)(Cl)C(Cl)=C1Cl`, the outcome was “inactive”.
In the case of `CCCCCC/C=C/CCCCCCCC(=O)O`, the outcome is reported as “inactive”.
With `O=Nc1ccc(O)cc1` the outcome was “inactive”.
For `CC(C)(N=C=O)c1cccc(C(C)(C)N=C=O)c1`, the outcome was “inactive”.
With `CN(CCOc1ccc(CC2SC(=O)NC2=O)cc1)c1ccccn1` (centres undefined) the outcome was “inactive”.
In the case of `NC(=O)NNc1ccccc1`, the outcome is reported as “inactive”.
For `Nc1c(S(=O)(=O)O)cc(Br)c2c1C(=O)c1ccccc1C2=O`, the outcome was “inactive”.
For `CCCCCCCCCCCCOCC1CO1` (centres undefined), the outcome was “inactive”.
